Reference: PubChem BioAssay
Activity calls are given as the source filed them. Unless noted, the rule behind the calls is not given here.

Tests used:
[1] = tested on: Wnt5a (protein binding on small-molecule microarray); assay: Wnt5a binders on small-molecule microarray, primary screen, biophysical, 635/667 nm fluorescence (AID 1142); conditions: 635 nm fluorescence, higher = more signal;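 note: fluorescence read at 667 nm with signal to noise per printed feature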
[2] = cell viability in Huh7 cells, primary screen, cytotoxicity control for HCV replication inhibitor project, CellTiter-Glo luminescence, basal, 48 h (AID 1143); conditions: Huh7 HCV replicon, higher = more signal, called active from +8 up or from −8 down;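 note: Huh7 hepatoma cells carrying a hepatitis C replication reporter with no stimulus; test concentration not given here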
[3] = P. aeruginosa biofilm formation inhibitors, primary screen, PAO1 strain, BacTiter-Glo luminescence, LB-PBS (AID 1144); conditions: 12 h, higher = more signal
[4] = CREB reporter modulators without forskolin, primary screen, cell-based, PC12, CRE-LacZ reporter, unstimulated (AID 1145); conditions: no forskolin, luminescence, 4.5 h, higher = more signal, called active from +8 up or from −8 down
[5] = CREB reporter modulators under forskolin, primary screen, cell-based, PC12, CRE-LacZ reporter, forskolin-stimulated (AID 1146); conditions: luminescence, 4.5 h, higher = more signal, called active from +8 up or from −8 down;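 note: PC12 cells with 6xCRE LacZ reporter stimulated by forskolin 10 µM; beta-galactosidase reporter signal reflecting CREB driven transcription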
[6] = target: Streptavidin (Streptomyces avidinii) (UniProt P22629); assay: streptavidin binders on small-molecule microarray, primary screen, artefact control for SMM compound annotation, biophysical, 635/667 nm fluorescence (AID 1147); conditions: streptavidin binding, higher = more signal;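 note: signal reflects streptavidin binding to arrayed compounds as a control protein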
Chain of Streptavidin (Streptomyces avidinii) (P22629 whole entry, looked up): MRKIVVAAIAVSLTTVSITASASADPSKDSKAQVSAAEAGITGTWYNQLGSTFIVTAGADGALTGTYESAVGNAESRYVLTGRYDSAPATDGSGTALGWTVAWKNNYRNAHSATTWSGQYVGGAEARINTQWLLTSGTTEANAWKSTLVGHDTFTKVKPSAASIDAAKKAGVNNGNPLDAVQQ

[7] = small-molecule binders of probe aInhba, primary screen, biochemical, small-molecule microarray, 635/667 nm fluorescence (AID 1148); conditions: higher = more signal;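 note: score merges 667nm spot fluorescence with signal-to-noise for antibody binding to printed compounds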
Torsin-1A (Homo sapiens) [8] = target: Torsin-1A (Homo sapiens) (UniProt O14656); assay: torsin A binders from cell lysate, primary screen, small-molecule microarray, wild-type, 635/667 nm (AID 1149); conditions: COS7 hTOR1A-WT lysate, 635 nm fluorescence, higher = more signal
Chain of Torsin-1A (Homo sapiens) (O14656 whole entry, looked up): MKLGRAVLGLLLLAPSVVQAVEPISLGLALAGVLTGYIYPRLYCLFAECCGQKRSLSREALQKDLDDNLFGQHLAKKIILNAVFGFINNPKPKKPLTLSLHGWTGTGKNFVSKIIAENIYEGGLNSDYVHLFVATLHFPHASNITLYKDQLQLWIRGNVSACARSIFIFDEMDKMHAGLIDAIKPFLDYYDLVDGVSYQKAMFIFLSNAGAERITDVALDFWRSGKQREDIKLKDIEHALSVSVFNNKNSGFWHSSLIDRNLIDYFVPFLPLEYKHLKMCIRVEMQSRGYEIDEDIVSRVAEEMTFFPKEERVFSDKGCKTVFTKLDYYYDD

Torsin-1A (Homo sapiens) [9] = target: Torsin-1A (Homo sapiens) (UniProt O14656); assay: small-molecule binders of mutant TOR1A in lysate, primary screen, cell lysate, small-molecule microarray, COS7 lysate, 635/667 nm fluorescence (AID 1150); conditions: COS7 hTOR1A mutant lysate, 635 nm fluorescence, higher = more signal;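 note: score pools 667 nm emission and signal to noise measuring lysate protein binding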
[10] = tested on: Sonic hedgehog protein (Shh); assay: small-molecule binders of Shh protein, primary screen, biochemical, small-molecule microarray, 635/667 nm fluorescence (AID 1151); conditions: small-molecule microarray binding, 635 nm fluorescence; higher = more signal;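 note: Shh protein binding to compounds spotted on small-molecule microarray slides; score combines spot fluorescence intensity with signal-to-noise across triplicate slides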
[11] = E. coli DRC41 culture turbidity changes, primary screen, E. coli filamentation inducer project, strain DRC41, OD650, 48 h (AID 1152);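 note: E. coli MC1000 strain DRC41 lacking acrAB efflux pump and sulA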; conditions: E. coli DRC41 (acrAB sulA), higher = more signal, called active from +8 up or from −8 down
[12] = small-molecule binders of probe aLefty1, primary screen, biochemical, small-molecule microarray, 635/667 nm fluorescence (AID 1153); conditions: higher = more signal;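 note: score merges spot fluorescence with signal-to-noise ratio from the scanned slide images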
[13] = PSAC antagonists in infected red cells, primary screen, cell-based, P. falciparum Indochina, OD700, 1 h (AID 1154); conditions: P. falciparum Indochina infected RBC osmotic lysis, higher = more signal, called active from +8 up or from −8 down
[14] = PSAC antagonists in infected red cells, primary screen, cell-based, P. falciparum Indochina, OD700, 2 h (AID 1155);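 note: lysis reports solute entry through the parasite surface anion channel PSAC; channel blockers reduce lysis of infected cells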; conditions: P. falciparum Indochina infected erythrocytes, osmotic lysis OD700; higher = more signal, called active from +8 up or from −8 down
[15] = osmotic lysis modulators in infected erythrocytes, primary screen, PSAC antagonist project, cell-based, P. falciparum Indochina, OD700, 3 h (AID 1156); conditions: higher = more signal, called active from +8 up or from −8 down
[16] = PSAC antagonists in infected red cells, primary screen, cell-based, P. falciparum Indochina, OD700, 18 h (AID 1157); conditions: P. falciparum Indochina infected erythrocytes, osmotic lysis OD700, 18 h; higher = more signal, called active from +8 up or from −8 down
[17] = modulators of S6 phosphorylation in cells, primary screen, cell-based, A549, cytoblot, luminescence, serum-stimulated (AID 1158); conditions: A549 phospho-S6 cytoblot, 5 h, higher = more signal;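 note: serum-stimulated A549 lung adenocarcinoma cells; signal is phosphorylated S6 detected by cytoblot immunostaining with HRP secondary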
[18] = target: NADPH oxidase 2 (Homo sapiens) (UniProt P04839); assay: NOX2-dependent H2O2 signal modulators, primary screen, NOX inhibitor project, cell-based, HEK293-NOX2, PMA-stimulated, Amplex Red fluorescence (AID 1159); conditions: 45 min, higher = more signal, called active from +8 up or from −8 down; note: test concentration not given here
Chain of NADPH oxidase 2 (Homo sapiens) (P04839 whole entry, looked up): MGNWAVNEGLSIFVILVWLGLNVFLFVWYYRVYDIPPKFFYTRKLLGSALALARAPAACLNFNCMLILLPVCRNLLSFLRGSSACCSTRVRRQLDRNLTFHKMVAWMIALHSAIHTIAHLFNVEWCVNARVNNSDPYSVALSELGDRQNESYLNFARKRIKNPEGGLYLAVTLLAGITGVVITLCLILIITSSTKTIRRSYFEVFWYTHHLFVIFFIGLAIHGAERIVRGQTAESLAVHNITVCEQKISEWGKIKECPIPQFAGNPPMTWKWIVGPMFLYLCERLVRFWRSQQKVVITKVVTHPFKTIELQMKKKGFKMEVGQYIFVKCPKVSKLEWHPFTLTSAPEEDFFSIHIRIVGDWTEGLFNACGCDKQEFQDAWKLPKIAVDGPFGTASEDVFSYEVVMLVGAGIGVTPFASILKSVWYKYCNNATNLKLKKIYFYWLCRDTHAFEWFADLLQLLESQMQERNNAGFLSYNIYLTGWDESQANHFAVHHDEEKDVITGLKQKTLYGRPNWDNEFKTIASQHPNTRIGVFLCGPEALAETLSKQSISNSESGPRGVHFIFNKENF

[19] = target: NADPH oxidase 4 (Homo sapiens) (UniProt Q9NPH5); assay: NOX4-dependent H2O2 signal modulators, primary screen, NOX inhibitor project, cell-based, HEK293-NOX4, tetracycline-induced, Amplex Red fluorescence (AID 1160); conditions: 45 min, higher = more signal, called active from +8 up or from −8 down
Chain of NADPH oxidase 4 (Homo sapiens) (Q9NPH5 whole entry, looked up): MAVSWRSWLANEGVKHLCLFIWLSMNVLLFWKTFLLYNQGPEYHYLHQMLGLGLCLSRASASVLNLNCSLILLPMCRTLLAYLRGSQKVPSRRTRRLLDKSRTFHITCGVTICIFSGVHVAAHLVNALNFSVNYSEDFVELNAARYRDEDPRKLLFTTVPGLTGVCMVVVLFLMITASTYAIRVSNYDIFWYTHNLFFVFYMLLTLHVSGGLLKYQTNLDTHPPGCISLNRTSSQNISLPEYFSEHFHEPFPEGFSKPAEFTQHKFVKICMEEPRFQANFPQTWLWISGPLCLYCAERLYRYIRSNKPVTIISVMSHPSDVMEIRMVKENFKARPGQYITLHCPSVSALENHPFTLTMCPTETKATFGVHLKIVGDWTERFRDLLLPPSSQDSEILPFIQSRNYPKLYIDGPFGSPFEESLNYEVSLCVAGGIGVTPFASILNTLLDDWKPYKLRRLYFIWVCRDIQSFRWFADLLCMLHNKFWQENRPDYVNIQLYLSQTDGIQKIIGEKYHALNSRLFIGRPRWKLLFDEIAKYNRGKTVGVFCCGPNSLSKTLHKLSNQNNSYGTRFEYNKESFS

[20] = target: NADPH oxidase 5 (Homo sapiens) (UniProt Q96PH1); assay: NOX5-dependent H2O2 signal modulators, primary screen, NOX inhibitor project, cell-based, HEK293-NOX5, Amplex Red fluorescence (AID 1161); conditions: HEK293-NOX5, ionomycin, 45 min, higher = more signal
Chain of NADPH oxidase 5 (Homo sapiens) (Q96PH1 whole entry, looked up): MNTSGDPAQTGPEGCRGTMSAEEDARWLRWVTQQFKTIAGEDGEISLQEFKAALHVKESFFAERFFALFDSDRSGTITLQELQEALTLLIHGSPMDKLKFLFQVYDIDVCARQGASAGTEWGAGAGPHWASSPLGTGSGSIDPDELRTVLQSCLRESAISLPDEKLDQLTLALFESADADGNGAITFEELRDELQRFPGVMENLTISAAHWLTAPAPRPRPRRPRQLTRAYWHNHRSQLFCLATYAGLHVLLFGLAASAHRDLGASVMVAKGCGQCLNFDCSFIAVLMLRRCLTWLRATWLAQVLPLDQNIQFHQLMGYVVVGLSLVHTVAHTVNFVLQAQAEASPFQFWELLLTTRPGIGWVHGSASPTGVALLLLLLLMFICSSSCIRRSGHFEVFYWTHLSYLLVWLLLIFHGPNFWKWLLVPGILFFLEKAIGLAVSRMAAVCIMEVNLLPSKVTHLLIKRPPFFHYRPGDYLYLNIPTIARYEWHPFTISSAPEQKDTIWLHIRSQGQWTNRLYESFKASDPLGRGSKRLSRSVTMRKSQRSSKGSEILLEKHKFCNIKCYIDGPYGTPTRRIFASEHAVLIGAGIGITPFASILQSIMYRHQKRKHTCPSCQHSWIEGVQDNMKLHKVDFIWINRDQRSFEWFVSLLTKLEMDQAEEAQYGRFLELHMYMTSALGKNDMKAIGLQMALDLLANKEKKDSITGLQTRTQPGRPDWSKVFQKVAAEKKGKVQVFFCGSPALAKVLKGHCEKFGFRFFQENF

Structure (SMILES)	composite z-score [1]	z-score [2]	z-score [3]	z-score [4]	z-score [5]	composite z-score [6]	composite z-score [7]	composite z-score (Torsin-1A (Homo sapiens) [8])	composite z-score (Torsin-1A (Homo sapiens) [9])	composite z-score [10]	z-score [11]	composite z-score [12]	z-score [13]	z-score [14]	z-score [15]	z-score [16]	z-score [17]	z-score [18]	z-score [19]	z-score [20]
Cc1ccccc1C(O)C1C=CC2C(=O)NC(=O)C2N1Nc1ccccn1 (stereo not given)	-0.155	1.14 (inactive)	-0.767 (inactive)	-0.708 (inactive)	-0.474 (inactive)	-0.15	-0.102	0.248	0.0151	-0.224	-0.908 (inactive)	-0.229	0.408 (inactive)	0.608 (inactive)	-0.0205 (inactive)	0.68 (inactive)	-1.01	-0.444 (inactive)	-2.62 (inactive)	-1.27
CC1CC/C=C\[C@H]2OC34C=CCN(c5ccc(Cl)cc5)C(=O)[C@H]3N(C(C)CO)C(=O)[C@]4(C)C2C(=O)O1 (stereo not given in full)	-0.304	0.0276 (inactive)	0.2 (inactive)	-0.0859 (inactive)	0.325 (inactive)	-0.367	-0.401	-0.979	-1.5	-0.374	0.346 (inactive)	-0.284	0.685 (inactive)	0.67 (inactive)	0.335 (inactive)	0.281 (inactive)	0.116	0.889 (inactive)	-0.383 (inactive)	1.17
O=C(O)[C@@H]1[C@@H]2C(=O)N(c3ccccc3)C(=O)[C@@H]2C[C@@H]1Sc1ccccc1	-0.129	0.739 (inactive)	0.956 (inactive)	0.379 (inactive)	0.774 (inactive)	-0.237	-0.389	-0.402	-1.03	-1.45	-1.52 (inactive)	-0.0573	0.919 (inactive)	0.544 (inactive)	0.0175 (inactive)	0.631 (inactive)	-0.381	0.312 (inactive)	-0.541 (inactive)	-0.295
CC[C@@H]1C=C(C(=O)O)[C@H](c2ccc(C#N)cc2)N1S(=O)(=O)c1ccc(C)cc1	0.413	-0.857 (inactive)	0.24 (inactive)	-0.975 (inactive)	-0.397 (inactive)	0.569	-0.157	1.26	1.65	0.0698	-0.29 (inactive)	0.276	1.48 (inactive)	0.544 (inactive)	-0.158 (inactive)	0.192 (inactive)	-0.436	0.452 (inactive)	-0.156 (inactive)	-0.848
CCCNC(=O)[C@@]1(C)c2ccccc2C(=O)N(c2ccc(C)cn2)[C@H]1c1ccc(CO)cc1	-0.297	0.242 (inactive)	-0.31 (inactive)	1.29 (inactive)	-0.0049 (inactive)	-0.516	0.0398	0.399	0.266	0.224	-0.819 (inactive)	0.0533	1.57 (inactive)	0.123 (inactive)	0.181 (inactive)	0.0101 (inactive)	0.426	-1.23 (inactive)	0.155 (inactive)	0.238
COC(=O)C1=CC(CCCO)=CC(c2cccs2)N(Cc2cccc(OC(F)(F)F)c2)C=C1C(=O)OC (stereo not given)	0.237	-3.26 (inactive)	0.759 (inactive)	-0.815 (inactive)	0.0187 (inactive)	1.93	-0.0619	1	1.56	-0.403	-0.504 (inactive)	-0.126	4.92 (inactive)	1.34 (inactive)	0.87 (inactive)	0.842 (inactive)	-0.344	-0.244 (inactive)	-0.436 (inactive)	-0.0441
CCOC(=O)C1=CC[C@@H](c2ccccc2F)N(S(=O)(=O)c2ccc(C)cc2)[C@H]1c1ccccc1	0.483	-3.92 (inactive)	0.0947 (inactive)	0.827 (inactive)	0.649 (inactive)	0.872	-0.045	0.263	0.388	0.649	-1.33 (inactive)	-0.0544	0.353 (inactive)	1.17 (inactive)	0.0175 (inactive)	0.338 (inactive)	-0.445	0.941 (inactive)	0.6 (inactive)	2.18
CCCCCCCCCC(O)C1C=CC2C(=O)N(c3ccccc3)C(=O)C2N1Nc1cc(OC)c(OC)c(OC)c1 (stereo not given)	-0.128	-4.06 (inactive)	0.123 (inactive)	0.815 (inactive)	-0.262 (inactive)	0.581	-0.0334	-1.45	-0.241	-0.511	-3.95 (inactive)	0.448	7.78 (inactive)	1.84 (inactive)	-0.372 (inactive)	-0.449 (inactive)	1.05	-2.86 (inactive)	-4.13 (inactive)	-2.67
CC(=O)N1CC2(CC2)CC1c1ccccc1 (stereo not given)	0.898	-0.283 (inactive)	0.108 (inactive)	0.397 (inactive)	-0.366 (inactive)	0.547	0.507	0.192	0.421	-0.515	-1.35 (inactive)	0.433	-0.0747 (inactive)	0.635 (inactive)	0.539 (inactive)	0.715 (inactive)	-0.0482	-0.328 (inactive)	-1.08 (inactive)	-2.74
